Test systems include NCI-H23 lung; NCI-H226 lung; NCI-H322M lung; HOP-62 NSCLC; NCI-H460 lung; HOP-92 NSCLC; NCI-H522 lung; A549/ATCC NSCLC; 786-0 renal; COLO 205 colon.
What all share (experiment): NCI-60 one-dose screen, 48 h (100 = growth as untreated, 0 = no growth, -100 = all killed)
Common to all, as to conditions: 10 µM unless noted

Consider 12 compounds from PubChem BioAssay (NCI).

The panel holds about 83,000 compounds, 20% with a hit somewhere; the sample as a whole holds those more often.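 The endpoint reported here, percent growth, reads 100 for growth as untreated, 0 for no net growth and -100 for all cells dead.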 A number with no mark means an inactive call. Calls of active or inactive are those of the source. The calls were made as follows: active = growth percent below 10; inactive = the rest.

Turning to `CCOc1ccc(N=C(C)Nc2ccc(OCC)cc2)cc1`, the growth with NCI-H23 lung is 102%; in the assay on NCI-H226 lung it was 110%; in the assay with NCI-H322M lung, 124%; in the assay on HOP-62 NSCLC, 109%; in the assay with NCI-H460 lung it was 102%; in the assay with HOP-92 NSCLC, 81.9%. For the same compound, the growth was 128% in the assay with NCI-H522 lung, 95.3% in the assay on A549/ATCC NSCLC, 104% in the assay with 786-0 renal and 102% in the assay with COLO 205 colon.

Turning to `N#Cc1c(-c2ccc(C(F)(F)F)cc2)cc(NCC2CCS(=O)(=O)CC2)n2c1nc1ccccc12`, the growth is 88.8% with NCI-H23 lung; 93.7% in the assay with NCI-H226 lung; 100% in the assay on NCI-H322M lung; 86.4% with HOP-62 NSCLC; 96.8% in the assay with NCI-H460 lung; 80.9% with HOP-92 NSCLC. The growth in the assay with NCI-H522 lung was 64.5%; with A549/ATCC NSCLC it was 77%; with 786-0 renal it was 84.6%; in the assay on COLO 205 colon it was 96.6%.

For the compound `CCOc1cc2ncc(C#N)c(Nc3ccc(F)c(Cl)c3)c2cc1NC(=O)/C=C/CN(C)C`, the growth in the assay on NCI-H23 lung was -28.5% (active); in the assay with NCI-H226 lung, -56.5% (active); with NCI-H322M lung, 0.98% (active); in the assay on HOP-62 NSCLC it was -27.7% (active); with NCI-H460 lung, -44% (active); in the assay on HOP-92 NSCLC, -30% (active). The growth was -57.5% (active) in the assay with NCI-H522 lung, -30.6% (active) in the assay with A549/ATCC NSCLC, -68.5% (active) in the assay on 786-0 renal and -83.2% (active) in the assay on COLO 205 colon.

Take `Cc1cc(-c2cc(O)ccc2Cl)cc2nnc(Nc3ccc(OCCN4CCCC4)cc3)nc12`: the growth in the assay with NCI-H23 lung was -63.2% (active); with NCI-H226 lung, -51.7% (active); with NCI-H322M lung, -94.4% (active); in the assay with HOP-62 NSCLC, -66.1% (active); in the assay on NCI-H460 lung, -81.6% (active); in the assay on HOP-92 NSCLC, -69.1% (active). Besides, the growth with NCI-H522 lung is -49.5% (active); in the assay with A549/ATCC NSCLC, -70.7% (active); in the assay with 786-0 renal it was -60.6% (active); in the assay on COLO 205 colon, -61.4% (active).

Regarding `CC(=O)C(C(C)=O)C(c1ccccc1)C(C(C)=O)C(C)=O`, the growth was 98.6% in the assay with NCI-H23 lung; 90.9% with NCI-H226 lung; 99.7% in the assay on NCI-H322M lung; 98.4% with HOP-62 NSCLC; 105% in the assay with NCI-H460 lung; 97.5% with HOP-92 NSCLC. Further, the growth in the assay with NCI-H522 lung is 91.7%; with A549/ATCC NSCLC, 89.3%; with 786-0 renal, 97.2%; in the assay on COLO 205 colon it was 104%.

As for `CC[C@H](Nc1ncnc2nc[nH]c12)c1nc2cccc(F)c2c(=O)n1-c1ccccc1`, the growth with NCI-H23 lung is 93%; with NCI-H226 lung, 93.3%; in the assay with NCI-H322M lung it was 42.9%; in the assay with HOP-62 NSCLC, 75.6%; in the assay on NCI-H460 lung it was 79.9%; in the assay on HOP-92 NSCLC it was 49.2%. The growth is 22.4% with NCI-H522 lung, 43.2% with A549/ATCC NSCLC, 37.5% with 786-0 renal and 96.1% with COLO 205 colon.

With `O=C(NO)c1ccc(Cn2c(=O)n(-c3ccccc3F)c(=O)c3ccccc32)cc1`, the growth was -40.4% (active) in the assay with NCI-H23 lung; 17.6% in the assay on NCI-H226 lung; 26.2% in the assay with NCI-H322M lung; 8.43% (active) in the assay on HOP-62 NSCLC; 19% with NCI-H460 lung; 23.2% with HOP-92 NSCLC. In addition, the growth in the assay on NCI-H522 lung was -60.3% (active); in the assay on A549/ATCC NSCLC it was 5.07% (active); in the assay on 786-0 renal, 33.3%; in the assay on COLO 205 colon it was -58.3% (active).

With `FC(F)c1nc2ccccc2n1-c1nc(N2CCOCC2)nc(N2CCOCC2)n1`, the growth is 0.202% (active) in the assay on NCI-H23 lung; -3.17% (active) in the assay on NCI-H226 lung; -22.6% (active) with NCI-H322M lung; -15.1% (active) in the assay with HOP-62 NSCLC; 7.27% (active) in the assay with NCI-H460 lung; -32.2% (active) with HOP-92 NSCLC. In addition, the growth in the assay on NCI-H522 lung is -1.95% (active); with A549/ATCC NSCLC, -17.2% (active); in the assay with 786-0 renal it was -32.8% (active); in the assay with COLO 205 colon it was -25.1% (active).

For `CNC(=O)CN1CCC(Oc2cc3c(Nc4cccc(Cl)c4F)ncnc3cc2OC)CC1`, the growth with NCI-H23 lung is 79.7%; with NCI-H226 lung it was 76.7%; in the assay with NCI-H322M lung it was -5.06% (active); in the assay on HOP-62 NSCLC, 38.3%; in the assay on NCI-H460 lung, 89.9%; with HOP-92 NSCLC it was 25.1%. For the same compound, the growth with NCI-H522 lung is 5.87% (active); in the assay with A549/ATCC NSCLC, 28.3%; in the assay with 786-0 renal it was 51.8%; in the assay with COLO 205 colon, 61.3%.

On to `CCN1CCN(c2nc(C)cc(N(CCNc3ccnc4cc(Cl)ccc34)Cc3ccc4c(c3)OCO4)n2)CC1`, for which the growth with NCI-H23 lung is 67.5%; with NCI-H226 lung, 75.3%; with NCI-H322M lung, 36.3%; with HOP-62 NSCLC, -19.8% (active); in the assay on NCI-H460 lung, 18.1%; with HOP-92 NSCLC, -4.69% (active). The growth with NCI-H522 lung is -0.151% (active); in the assay on A549/ATCC NSCLC it was 20.4%; in the assay on 786-0 renal, -24.5% (active); in the assay on COLO 205 colon, -75.8% (active).

`COc1ccc(CCCc2c3[n+](cc4c(OC)c(OC)ccc24)CCc2cc4c(cc2-3)OCO4)cc1`: the growth with NCI-H23 lung was 47.4%; with NCI-H226 lung, 88.4%; in the assay with NCI-H322M lung, 96.1%; in the assay on HOP-62 NSCLC, 78.6%; in the assay with NCI-H460 lung, 52.4%; in the assay on HOP-92 NSCLC, 77.8%. Further, the growth with NCI-H522 lung was 38.7%; in the assay with A549/ATCC NSCLC, 61.2%; in the assay on 786-0 renal it was 92.2%; with COLO 205 colon, -11.2% (active).

With `C[C@@H](Oc1cc(-n2cnc3ccc(CN4CCN(C)CC4)cc32)sc1C(N)=O)c1ccccc1C(F)(F)F`, the growth in the assay with NCI-H23 lung was 32.9%; in the assay on NCI-H226 lung, 69.3%; in the assay on NCI-H322M lung, 63.8%; with HOP-62 NSCLC, 4.73% (active); in the assay with NCI-H460 lung, 8.47% (active); with HOP-92 NSCLC it was 21.7%. Besides, the growth was -13.5% (active) in the assay on NCI-H522 lung, 0.209% (active) in the assay with A549/ATCC NSCLC, 6.39% (active) in the assay on 786-0 renal and -17.1% (active) in the assay on COLO 205 colon.
